# About 83,000 compounds went through this panel and 20% of them were active in at least one assay; those are over-represented in the sample as a whole.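 How to read the values: 0–100, growth inhibition (40 = 60% inhibited); 0, no net growth; -100 to 0, cell death (-40 = 40% of starting cells died; -100 = all dead).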 Values without a mark were called inactive. Active and inactive are the calls of the source. Rule for the calls: active = growth percent below 10; inactive = the rest.
# Legend:
# Assay in all cases: NCI-60 one-dose screen, 48 h (100 = growth as untreated, 0 = no growth, -100 = all killed)
# Settings in all cases: 10 µM unless noted
# NCI-H23 lung = system: NCI-H23 lung
# NCI-H226 lung = system: NCI-H226 lung
# NCI-H322M lung = system: NCI-H322M lung
# HOP-62 NSCLC = system: HOP-62 NSCLC
# NCI-H460 lung = system: NCI-H460 lung
# HOP-92 NSCLC = system: HOP-92 NSCLC
# NCI-H522 lung = system: NCI-H522 lung
# A549/ATCC NSCLC = system: A549/ATCC NSCLC
# 786-0 renal = system: 786-0 renal
# COLO 205 colon = system: COLO 205 colon
# DU-145 prostate = system: DU-145 prostate
# K-562 leukemia = system: K-562 leukemia
# MALME-3M melanoma = system: MALME-3M melanoma
# MDA-MB-231 breast = system: MDA-MB-231 breast
# RXF 393 renal = system: RXF 393 renal
# SF-268 CNS = system: SF-268 CNS
# SF-295 CNS = system: SF-295 CNS
# SF-539 CNS = system: SF-539 CNS
# UACC-257 melanoma = system: UACC-257 melanoma
# M14 melanoma = system: M14 melanoma
Compound,growth (NCI-H23 lung),growth (NCI-H226 lung),growth (NCI-H322M lung) [%],growth (HOP-62 NSCLC) [%],growth (NCI-H460 lung),growth (HOP-92 NSCLC),growth (NCI-H522 lung),growth (A549/ATCC NSCLC),growth (786-0 renal),growth (COLO 205 colon),growth (DU-145 prostate),growth (K-562 leukemia),growth (MALME-3M melanoma),growth (MDA-MB-231 breast),growth (RXF 393 renal),growth (SF-268 CNS),growth (SF-295 CNS) [%],growth (SF-539 CNS),growth (UACC-257 melanoma),growth (M14 melanoma)
CCN(CC)CCN1C(=O)c2c(c3c4ccccc4[nH]c3c3ccc4ccccc4c23)C1=O,-67.8% (active),87.5%,87,55.3,16.3%,66.2%,67.8%,-60.9% (active),-96.7% (active),78.7%,-92.3% (active),-33% (active),-85.7% (active),-78.9% (active),47.1%,-45% (active),48.3,-85.7% (active),105%,-85% (active)
O=C1C(Cl)=C(Nc2ccccc2)C(=O)c2ccccc21,-34.3% (active),95.5%,92.5,101,81.1%,-94.4% (active),-86.2% (active),90.8%,31.9%,14%,87.3%,-14.8% (active),-79.5% (active),-67.5% (active),-89.3% (active),-45.7% (active),90,44.9%,-79% (active),-69.4% (active)
COc1cc(C[C@H]2COc3cc(O)cc(O)c3C2=O)ccc1O,49.8%,101%,69.7,35.4,18.6%,30.9%,17.2%,46%,25.6%,106%,43.1%,9.86% (active),62%,55.3%,34.7%,47.2%,54.5,3.27% (active),35.8%,9.16% (active)
Fc1cccc(CNc2c3ccccc3nc3ccccc23)c1,33.9%,50.6%,40.2,47.9,12.7%,-4.06% (active),37.8%,29.3%,36.4%,17.3%,41.7%,15.7%,50.5%,30.6%,32.8%,62.1%,25.2,26.9%,58.1%,38.8%
N#Cc1c(-c2cccc(Cl)c2)cc(-c2cccnc2)[nH]c1=O,85.6%,87.9%,94.4,69.5,96.3%,80.2%,76.1%,93%,96.7%,93.4%,94.9%,43.9%,62.5%,81.9%,100%,79.9%,75.9,71.6%,68.2%,54.2%
Nc1ncccc1O,78%,94.1%,98.8,99.5,49.3%,105%,61.4%,77.9%,111%,92.6%,22.8%,67.6%,131%,117%,76.1%,96%,82.4,106%,91.3%,102%
O=Nc1ccc(NC(=O)Nc2ccc([N+](=O)[O-])cc2)cc1,87.5%,99.6%,103,110,91.5%,56.5%,78.8%,95.6%,86.5%,116%,113%,58.8%,102%,87%,119%,104%,98.1,101%,104%,102%
Nc1cc(C(=O)O)cc(-n2c(O)c(C=C3N=c4ccccc4=N3)sc2=S)c1,92.6%,85.4%,99.2,100,98%,81.6%,92.7%,104%,102%,103%,111%,116%,96.9%,89.4%,112%,97.6%,101,97.3%,102%,97.9%
CCN1C(=O)N(CC)C2C1NN=c1s/c(=C\c3ccc(OC)cc3)c(=O)n12 (stereo not given),32.2%,60.5%,45.9,37.1,4.22% (active),33%,-9.26% (active),10%,20.8%,-7.08% (active),6.18% (active),8.38% (active),40.2%,16.3%,33.9%,49.4%,13.2,-21.4% (active),56.3%,6.11% (active)
COc1cc2c(cc1-c1c(C)noc1C)ncc1nc(CN3CCOCC3)n([C@H](C)COC(F)F)c12,45.4%,58%,38.5,16.6,51.9%,5.85% (active),-0.0255% (active),37.6%,45.5%,14.7%,62.2%,28%,37.8%,29.5%,35.1%,55.2%,40.3,35.1%,26.3%,40.1%
COc1cc(/C=C/C(=O)c2cccc(-n3cc(-c4ccc(Cl)cc4)[nH]c3=O)c2)ccc1O,97.5%,101%,92.6,130,93.7%,56.9%,23.4%,77.3%,84.3%,124%,78.1%,17.9%,87.8%,86%,23.7%,71.7%,76.7,84.2%,68%,85.8%
Cc1sc2nc(NCCN)[nH]c(=O)c2c1C,91%,84.8%,83.7,99.8,101%,87.7%,102%,101%,84.2%,77%,96.7%,103%,82.1%,81.1%,100%,91.4%,98,88.1%,107%,85.1%
O=S(=O)(NCCNc1nccc(-c2c(-c3ccc(F)c(O)c3)nc3sccn23)n1)c1ccc(Cl)cc1,42.1%,24.2%,55.8,60.2,27%,45%,22.2%,25.7%,38.3%,17.6%,44%,15.7%,20.6%,50.1%,25%,32.3%,29.5,43%,32.9%,27.5%
COC1/C=C/OC2(C)Oc3c(C)c(O)c4c(O)c(c(/C=N/N(c5ccccc5)c5ccccc5)c(O)c4c3C2=O)NC(=O)C(C)=C/C=C/C(C)C(O)C(C)C(O)C(C)C(OC(C)=O)C1C (stereo not given),64.3%,-47.9% (active),109,73.1,56.5%,79%,37.6%,57%,106%,8.26% (active),90.1%,72.4%,111%,90.9%,-53.5% (active),80.7%,65.1,89.8%,75.8%,95.7%

# — PubChem BioAssay (NCI)
